Assay outcomes: PubChem BioAssay, National Center for Advancing Translational Sciences (NCATS)
IL1B secr inh: inhibitors of inflammasome signaling (IL-1 beta secretion). activity change, % at 57.5 µM. actives 4.7% (n = 360,000). THP-1 LPS/ATP IL-1B secretion, AlphaLISA, 16 h; hits give low values; in the data active = activity change below about -50%; inconclusive = mostly about -30% to -49%
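THP-1 cells pretreated 1 hr with compounds (up to 57.5 uM final), then stimulated with LPS (250 ng/mL final) plus ATP (1.25 mM final); secreted IL-1B measured by AlphaLISA after 16 hr, decreased signal indicating inhibition.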
DT40 TDP1 CPT: DT40-hTDP1 cell growth loss with CPT; chicken DT40 Tdp1-/-;hTDP1 cells + 20 nM CPT, ATP luminescence, 48 h; actives 12% (n = 420,000); Potency, µM (titrated, usually from 46.2 µM), for inactives: at the highest dose activity change, negative = growth inhibition, usual class: inhibitors; note: potency is the fitted concentration of half-maximal effect; nearly all actives have a fitted effect of over 55% in size
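Chicken DT40 Tdp1-/- cells stably complemented with human TDP1 were seeded at 400 cells/well in medium containing 20 nM camptothecin, exposed to pin-transferred compounds, and grown at 37 °C for at least 48 hr. Viability was read as ATP luminescence.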
12-LOX inh: inhibitors of human 12S-lipoxygenase ALOX12; AID 1671190; purified 12hLO, xylenol orange hydroperoxide absorbance; Potency, µM (highest dose often 108 µM), for the others: at the top dose activity change, negative = inhibition, hits mostly inhibitors; actives 1.1% (n = 580,000); note: potency is the fitted concentration of half-maximal effect
Target sequence (P18054 whole entry, looked up): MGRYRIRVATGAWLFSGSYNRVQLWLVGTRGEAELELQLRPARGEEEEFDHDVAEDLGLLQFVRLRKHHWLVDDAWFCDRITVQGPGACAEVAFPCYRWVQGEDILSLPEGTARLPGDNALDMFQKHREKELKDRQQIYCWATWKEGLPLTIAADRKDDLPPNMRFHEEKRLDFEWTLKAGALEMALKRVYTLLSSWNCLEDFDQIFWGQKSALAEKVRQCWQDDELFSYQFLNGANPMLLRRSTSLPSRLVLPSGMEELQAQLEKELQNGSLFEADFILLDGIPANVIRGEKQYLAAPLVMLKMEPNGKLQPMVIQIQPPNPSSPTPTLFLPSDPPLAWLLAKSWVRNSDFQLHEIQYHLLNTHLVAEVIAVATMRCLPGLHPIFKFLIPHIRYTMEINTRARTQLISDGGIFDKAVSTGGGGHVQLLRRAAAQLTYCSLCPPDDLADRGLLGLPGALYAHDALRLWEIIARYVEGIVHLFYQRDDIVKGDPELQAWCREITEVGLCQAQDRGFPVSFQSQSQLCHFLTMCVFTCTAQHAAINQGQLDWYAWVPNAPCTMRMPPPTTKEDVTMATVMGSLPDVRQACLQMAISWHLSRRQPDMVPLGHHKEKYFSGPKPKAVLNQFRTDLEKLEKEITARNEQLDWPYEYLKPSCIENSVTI
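Hydroperoxide product was detected by ferrous iron/xylenol orange as the 573 to 405 nm absorbance ratio. Arachidonic acid at 40 uM (final) was turned over for 30 min at room temperature by 150 nM human 12hLO, pH 7.0 Hepes buffer, after 15 min compound preincubation.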
TDP1 cell noCPT: qHTS for Inhibitors of human tyrosyl-DNA phosphodiesterase 1 (TDP1): qHTS in cells in absence of CPT | Potency, µM (highest dose often 46.2 µM), without a hit: top-dose activity change, negative = growth inhibition, actives largely listed as inhibitors | DT40 Tdp1-/- hTDP1 cells, no CPT, ATP luminescence, 48 h | AID 686978, 2013 | actives 15% (n = 420,000); note: potency is the fitted concentration of half-maximal effect; nearly all actives have a fitted effect of over 55% in size
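Seeded 400 DT40-hTDP1 cells/well (vehicle DMSO, no 20 nM CPT); pinned compounds; ≥48 hr at 37 °C; CellTiter-Glo luminescence as viability measure.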
HT1080 IDH1KD tx: kills HT-1080 cells with IDH1 knockdown; HT-1080 IDH1 knockdown viability, ATP luminescence, 48 h; Potency, µM (titrated, usually from 46.1 µM), without a hit: at the top dose activity, negative = toxicity, actives largely listed as cytotoxic; actives 2% (n = 360,000); AID 686971;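 note: potency is the fitted concentration of half-maximal effect; 0% = DMSO wells and -100% = cell-free medium wells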
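% activity derives from luminescence (CellTiter-Glo), normalised to DMSO and no-cell wells. HT-1080-IDH1KD cells, 750/well, had 48 h compound exposure at 37 °C.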
HT1080-NT tox: kills 2HG-producing HT-1080-NT fibrosarcoma cells | HT-1080-NT fibrosarcoma viability, CellTiter-Glo ATP luminescence, 48 h | Potency, µM (titrated, usually from 46.1 µM), without a hit: at the highest dose activity, negative = less viability, usual class: cytotoxic | actives 1.6% (n = 360,000) | AID 686970;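 note: NT is the 2HG producing partner of a matched IDH1 knockdown line; potency is the fitted concentration of half-maximal effect; 0% = DMSO-treated cells and -100% = media-only wells without cells; nearly all actives have a fitted effect of over 55% in size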
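Luminescent CellTiter-Glo readout after 48 hours of compound exposure at 37 degrees C defined viability of HT-1080-NT cells. Activity was normalized to DMSO wells and cell-free media wells; concentration-response curves were fitted and assigned curve classes.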
The depositor's hits bear a star; [ ] = dose if it differs, or a comment. Only a selection was taken, and hits are over-represented in it overall. Unless noted, calls come from the whole dose curve; as a rule, active = well fitted curve in the direction sought with a large enough effect; inconclusive = small, poorly fitted or top-dose-only effect, or another doubt; inactive = no such curve, though single readings can be large; an effect the other way counts as inactive or inconclusive. Unless noted, % is set by controls: 0 for no effect and ±100 for the full control effect.

Results for COc1cc2c(cc1OC)CN(c1ncccc1[N+](=O)[O-])CC2 ?
IL1B secr inh: inconclusive; DT40 TDP1 CPT: 1%; 12-LOX inh: inconclusive; TDP1 cell noCPT: -24%; HT1080 IDH1KD tx: -1%; HT1080-NT tox: 0%

What do the screens show for `COc1cc(CNC(=O)c2ccc(Br)o2)ccn1`?
12-LOX inh: 9%

What do the screens show for `OCC1CN(c2ncccn2)CC12CCN(Cc1ccncc1)CC2` (stereo unspecified)?
12-LOX inh: -5%

What do the screens show for `Cc1nc2c3ccccc3nc(NNC(=O)CCC(=O)N3CCCC(C)C3)n2n1` (stereo unspecified)?
IL1B secr inh: 2; DT40 TDP1 CPT: -1%; 12-LOX inh: 23%; TDP1 cell noCPT: -17%; HT1080 IDH1KD tx: -1%; HT1080-NT tox: 0%

What do the screens show for `COc1cccc2cc(C(=O)NCc3ccc(Cl)cc3)c(=O)oc12`?
IL1B secr inh: 4; DT40 TDP1 CPT: 3%; 12-LOX inh: 0%; TDP1 cell noCPT: inconclusive; HT1080 IDH1KD tx: 0%; HT1080-NT tox: 1%

Results for CC1(C)CNC(=O)c2sc(N3CCOCC3)nc2C1 ?
IL1B secr inh: -17; DT40 TDP1 CPT: 8.2µM*; 12-LOX inh: 18%; TDP1 cell noCPT: 21µM*; HT1080 IDH1KD tx: -4%; HT1080-NT tox: -6%

How did COc1cc(CCC(=O)Nc2ccc(C)c(S(=O)(=O)N3CCCCCC3)c2)cc(OC)c1OC do in these assays?
IL1B secr inh: 3; DT40 TDP1 CPT: 10µM*; 12-LOX inh: -2%; TDP1 cell noCPT: 7.3µM*; HT1080 IDH1KD tx: inconclusive; HT1080-NT tox: -4%

How did Cc1cccc(=O)n1CCC(=O)N1CCn2nc(C(O)C3CC3)cc2C1 (stereo unspecified) do in these assays?
12-LOX inh: -4%

What do the screens show for `CCNC(=S)NNC(=O)c1cc(-c2cccc(C)c2)nc2ccccc12`?
IL1B secr inh: -11; DT40 TDP1 CPT: 21µM*; 12-LOX inh: inconclusive; TDP1 cell noCPT: 7.3µM*; HT1080 IDH1KD tx: 6.3µM*; HT1080-NT tox: inconclusive

Results for CCCCNC(=O)N[C@H]1CC[C@@]23CCCN2C(=O)CCC[C@H]3[C@H]1CCC ?
12-LOX inh: -4%

What do the screens show for `CC(Nc1nc(-c2cccc(Br)c2)cs1)c1nc2cc(Cl)c(N3CCCCC3)cc2n1CCOCCO` (stereo unspecified)?
IL1B secr inh: -55*; DT40 TDP1 CPT: inconclusive; 12-LOX inh: -9%; TDP1 cell noCPT: inconclusive; HT1080 IDH1KD tx: inconclusive; HT1080-NT tox: inconclusive

What do the screens show for `O=C(Cc1ccccc1F)Nc1cccc(S(=O)(=O)N2CCCCC2)c1`?
IL1B secr inh: 18; DT40 TDP1 CPT: inconclusive; 12-LOX inh: 0%; TDP1 cell noCPT: 21µM*; HT1080 IDH1KD tx: 0%; HT1080-NT tox: 0%

Results for CCOC(=O)c1c(-c2cccs2)csc1NC(=O)CN(CC)CC ?
IL1B secr inh: 42; DT40 TDP1 CPT: inconclusive; 12-LOX inh: -16%; TDP1 cell noCPT: inconclusive; HT1080 IDH1KD tx: -22%; HT1080-NT tox: -4%

How did COc1ccc(CCNC(=O)C(=O)NCC2CCCN2S(=O)(=O)c2ccccc2)cc1 (stereo unspecified) do in these assays?
IL1B secr inh: -30; DT40 TDP1 CPT: 21µM*; 12-LOX inh: -3%; TDP1 cell noCPT: 18µM*; HT1080 IDH1KD tx: -5%; HT1080-NT tox: inconclusive

How did COC(=O)c1sccc1-c1ccc(C(=O)Nc2cccc(Cl)c2)o1 do in these assays?
IL1B secr inh: 11; DT40 TDP1 CPT: inconclusive; 12-LOX inh: inconclusive; TDP1 cell noCPT: 23µM*; HT1080 IDH1KD tx: -7%; HT1080-NT tox: -6%

How did C#CCOc1ccc(-c2nnc(Nc3ccc(NC(C)=O)cc3)c3ccccc23)cc1 do in these assays?
DT40 TDP1 CPT: inconclusive; 12-LOX inh: -2%; TDP1 cell noCPT: 16µM*

How did CCOC(=O)C1=CCN(S(=O)(=O)c2ccc(C)cc2)C1c1ccc(Cl)cc1 (stereo unspecified) do in these assays?
IL1B secr inh: 4; DT40 TDP1 CPT: inconclusive; 12-LOX inh: 0%; TDP1 cell noCPT: inconclusive; HT1080 IDH1KD tx: inconclusive; HT1080-NT tox: inconclusive

Results for O=C(CC1(c2cccc(F)c2)CC(=O)N(Cc2cccnc2)C1=O)N1CCCCCCC1 (stereo unspecified) ?
DT40 TDP1 CPT: inconclusive; 12-LOX inh: 9%; TDP1 cell noCPT: inconclusive

How did COc1ccc(-c2c(C)nn(-c3ccccc3)c2N)cc1OC do in these assays?
IL1B secr inh: -4; DT40 TDP1 CPT: -6%; 12-LOX inh: 22%; TDP1 cell noCPT: -26%; HT1080 IDH1KD tx: -5%; HT1080-NT tox: 2%

What do the screens show for `CCC(CC)C(=O)Nc1ccc(OCc2cc(=O)n3c4c(sc3n2)CCCC4)cc1`?
DT40 TDP1 CPT: -10%; 12-LOX inh: -15%; TDP1 cell noCPT: -3%

What do the screens show for `Cn1nc(-c2ccc(OCC(=O)Nc3ccc(Cl)cc3)cc2)c2ccccc2c1=O`?
DT40 TDP1 CPT: inconclusive; 12-LOX inh: -7%; TDP1 cell noCPT: 21µM*

What do the screens show for `COc1ccc2nc(Nc3sc4c(c3C(N)=O)CCCC4)sc2c1`?
IL1B secr inh: -100*; DT40 TDP1 CPT: 16µM*; 12-LOX inh: 22µM*; TDP1 cell noCPT: inconclusive; HT1080 IDH1KD tx: -6%; HT1080-NT tox: -13%

How did Cc1ccc(C)c(C(=O)N2CCC(c3nc4c(nnn4Cc4ccccc4)c(=O)[nH]3)CC2)c1 do in these assays?
DT40 TDP1 CPT: inconclusive; 12-LOX inh: -12%; TDP1 cell noCPT: 8.2µM*

Results for Oc1cccc2c(N=Cc3ccc(F)c(F)c3)cccc12 ?
12-LOX inh: 22µM*

How did O=S(=O)(c1ccc(C(F)(F)F)cc1)N1CCC(n2cnnc2C2CC2)CC1 do in these assays?
12-LOX inh: 36%

What do the screens show for `C(=C\c1c[nH]c2ccccc12)/c1ccnc2ccccc12`?
DT40 TDP1 CPT: inconclusive; TDP1 cell noCPT: 20µM*

Results for O=C(Cn1c(=O)n(Cc2ccco2)c(=O)c2oc3ccccc3c21)Nc1ccccc1 ?
DT40 TDP1 CPT: inconclusive; 12-LOX inh: -5%; TDP1 cell noCPT: inconclusive
